30 compounds from PubChem BioAssay AID1478 (National Center for Advancing Translational Sciences (NCATS), 2009) can be followed below.

Several values for one entry are separate records, joined by “and”; a condition that tells them apart may be missing. Equal values may be shown once. About 860 (0.43%) of roughly 200,000 compounds were called active. The sample holds actives, similar compounds and a random draw of the others, so the mix is not that of the screen. Unmarked numbers belong to inactive results. Calls come from the whole dose curve; as a rule, active = well fitted inhibition curve with a large enough effect; inconclusive = small, poorly fitted or top-dose-only effect; inactive = flat fitted curve, though single readings scatter.
Potency is the fitted concentration of half-maximal effect.

Cruzipain (Trypanosoma cruzi), sequence (P25779 123-467 limits assumed): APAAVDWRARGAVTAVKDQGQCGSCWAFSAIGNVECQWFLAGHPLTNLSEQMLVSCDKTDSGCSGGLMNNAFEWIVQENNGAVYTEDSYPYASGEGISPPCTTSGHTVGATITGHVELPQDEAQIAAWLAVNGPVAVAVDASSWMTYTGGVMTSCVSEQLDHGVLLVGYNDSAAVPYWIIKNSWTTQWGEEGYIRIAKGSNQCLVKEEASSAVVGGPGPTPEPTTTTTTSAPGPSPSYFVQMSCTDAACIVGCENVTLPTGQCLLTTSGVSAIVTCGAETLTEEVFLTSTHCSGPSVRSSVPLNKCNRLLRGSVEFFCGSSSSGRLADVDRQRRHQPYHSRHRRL

The assay addresses Cruzipain (Trypanosoma cruzi) (UniProt P25779). Put plainly: qHTS Assay for Promiscuous and Specific Inhibitors of Cruzain (with detergent).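 For max response, negative = inhibition: plate controls were neutral wells for no effect and buffer without enzyme for full effect.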 Note: nearly all actives have a fitted effect of over 40% in size. As to conditions: purified cruzain, Z-FR-AMC fluorescence, 0.01% Triton. The essentials:
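Z-FR-AMC hydrolysis (2 uM substrate) by cruzain (1.5 nM) monitored kinetically at ex 360/em 450 nm after 15 min room-temperature compound exposure; 0.01% Triton X-100, pH 5.5, 5 mM DTT.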
(Quantitative high-throughput screening tests each substance at several concentrations.)
In the case of `CCOc1ccc(CNC(=O)c2cc(-c3ccc(Cl)s3)nc3ccccc23)cc1`, the max response, negative = inhibition was -0.709%.

Take `CCOc1cccc(C(=O)Nc2nnc(S(=O)(=O)N(C)c3ccc(C)cc3)s2)c1`: the max response, negative = inhibition was -2.64%.

As to `CNc1ccc(-c2nc(-c3ccco3)no2)cc1[N+](=O)[O-]`, the max response, negative = inhibition was -3.84%.

Consider `COc1ccc(CNC(=O)c2cc3cccc(OC)c3oc2=O)cc1`, for which the max response, negative = inhibition was -0.986%.

With `OCc1cnc(SCc2ccc(F)cc2)n1Cc1ccc(F)cc1`, the max response, negative = inhibition was -1.84%.

As to `COc1cccc(-c2nnc3n(CCc4ccccc4)c(=O)c4ccccc4n23)c1O`, the max response, negative = inhibition was -2.72%.

Turning to `Cc1ccc(SCCC(=O)OCC(=O)Nc2ncc(Cl)cc2Cl)cc1`, the Potency was 25.1 µM (active).

With `COCCNC(=O)COc1ccccc1C`, the max response, negative = inhibition was 1.74%.

For `CC(=O)c1ccc(NC(c2ccc(F)cc2)c2nnc(-c3ccccc3)o2)cc1` (stereo not given), the max response, negative = inhibition was -5.26%.

For the compound `O=C(/C=C/c1ccccc1)c1ccccc1O`, the max response, negative = inhibition is -1.13% and 3.47%.

For `CCOc1ccc(N(C)S(=O)(=O)c2cc(-c3cnc(C)o3)ccc2OC)cc1`, the max response, negative = inhibition was -8.69%.

On to `O=C1OC(/C=C/c2ccccc2)=NC/1=C/c1ccco1`, for which the Potency is 3.98 µM (active).

For `NC(=S)N/N=C/c1coc2cc(Cl)ccc2c1=O`, the max response, negative = inhibition is -8.88%.

For `CC(=O)c1c(O)c(C)c(O)c(Cc2c(O)c3c(c(C(=O)/C=C/c4ccccc4)c2O)OC(C)(C)C=C3)c1O`, the max response, negative = inhibition was -22.4%.

For `COc1ccc(-c2noc(-c3ccc(N4CCN(c5ccccc5)CC4)c([N+](=O)[O-])c3)n2)cc1OC`, the max response, negative = inhibition was -4.6%.

Regarding `Cc1ccc(NC(=O)c2cc(S(=O)(=O)NCCC3=CCCCC3)ccc2F)cc1C`, the max response, negative = inhibition was 1.53%.

With `O=C(CCS(=O)(=O)c1ccc2c(c1)NC(=O)CO2)Nc1cccc(C(F)(F)F)c1`, the max response, negative = inhibition was -1.23%.

For `Cc1ccc(S(=O)(=O)c2c(Nc3cccc(Cl)c3)sc(C(=O)c3ccc4c(c3)OCO4)c2N)cc1`, the max response, negative = inhibition was -3.98%.

As for `COc1ccc(N2C(=O)CSC23C(=O)N(Cc2cccc(F)c2)c2ccccc23)cc1Cl` (stereo not given), the max response, negative = inhibition was -6.49%.

With `CCOC(=O)c1cccc(NC(=O)c2cc(CN3CCCC3)on2)c1`, the max response, negative = inhibition was -1.68%.

Turning to `Cc1cccn2c(=O)c3cc(C(=O)NC(C)c4ccccc4)c(=N)n(CCCO)c3nc12` (stereo not given), the max response, negative = inhibition was -22.8%.

For the compound `CC(C)Oc1c(Br)cc(Br)cc1/C=N/NC(N)=S`, the Potency was 0.708 µM (active).

Regarding `Cc1ccc(NC(=O)CSc2nnc3[nH]c(=O)cc(C)n23)cc1Cl`, the max response, negative = inhibition is -1.01%.

With `COc1ccc2c(Sc3ccc(C)cc3)c(C(=O)NC(C)c3ccccc3)[nH]c2c1` (stereo not given), the max response, negative = inhibition was -7.2%.

As to `CC(=O)NC1=NN(C(C)=O)C(C)(c2ccc(C)cc2)S1` (stereo not given), the max response, negative = inhibition is -0.836%.

For the compound `Cc1cc2c(cc3c(SCc4cccc(Cl)c4)nnc(C)n32)o1`, the max response, negative = inhibition is -4.57%.

Regarding `COc1cc(NC(=O)c2cc(C3CC3)nc3c2c(C)nn3-c2ccccc2)cc(OC)c1`, the max response, negative = inhibition is -4.38%.

For the compound `COc1cc(-c2noc(-c3ccc(N4CCCC4)c([N+](=O)[O-])c3)n2)cc(OC)c1OC`, the max response, negative = inhibition was -7.32%.

For `CCOC(=O)N1CCN(C(=O)c2cc3c(ccc4ccccc43)oc2=O)CC1`, the max response, negative = inhibition is -4.28%.

Turning to `CCOC(=O)c1ccc(CSc2nnc3cc(C)c4ccccc4n23)cc1`, the max response, negative = inhibition is -5.57%.
